Laboratory results published in PubChem BioAssay (Tox21).
Records with an inconclusive call do not appear. Active and inactive are the calls of the source. Unless noted, calls come from the whole dose curve.

What was measured:
[1] = Nuclear factor erythroid 2-related factor 2/antioxidant responsive element (Nrf2/ARE) small molecule agonists: luciferase reporter gene qHTS assay in human keratinocytes (AID 1919969); note: nearly all actives have a fitted effect of over 35% in size; note: potency is the fitted concentration of half-maximal effect
[2] = biological target: Gonadotropin-releasing hormone receptor (Homo sapiens) (UniProt P30968); assay: Human gonadotropin-releasing hormone receptor (GnRHR) small molecule agonists, calcium flux assay in GnRHR-HEK293 cells (AID 1920063); note: nearly all actives have a fitted effect of over 35% in size
Sequence of Gonadotropin-releasing hormone receptor (Homo sapiens) (P30968 whole entry, looked up): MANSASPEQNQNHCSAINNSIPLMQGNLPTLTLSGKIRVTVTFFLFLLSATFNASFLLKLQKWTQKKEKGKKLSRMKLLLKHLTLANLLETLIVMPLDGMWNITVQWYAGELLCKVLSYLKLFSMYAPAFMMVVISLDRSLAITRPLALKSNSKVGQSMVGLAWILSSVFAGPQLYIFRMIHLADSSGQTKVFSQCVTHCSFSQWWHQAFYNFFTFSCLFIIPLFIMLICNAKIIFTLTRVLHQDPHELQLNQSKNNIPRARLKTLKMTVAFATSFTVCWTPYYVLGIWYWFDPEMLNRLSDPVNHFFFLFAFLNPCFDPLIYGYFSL
Method in brief: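 Stable human GnRHR HEK293 line. 18 h plating, then calcium dye for 1 h at 37 C. Agonist-mode compound addition from DMSO stocks; fluorescence monitored 3 min.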

[3] = biological target: KiSS-1 receptor (Homo sapiens) (UniProt Q969F8); assay: Human kisspeptin (KISS1R) small molecule agonists, calcium flux assay in KISS1R-HEK293 cells (AID 1920064; active = well fitted activation curve with a large enough effect in the repeat runs)
Sequence of KiSS-1 receptor (Homo sapiens) (Q969F8 whole entry, looked up): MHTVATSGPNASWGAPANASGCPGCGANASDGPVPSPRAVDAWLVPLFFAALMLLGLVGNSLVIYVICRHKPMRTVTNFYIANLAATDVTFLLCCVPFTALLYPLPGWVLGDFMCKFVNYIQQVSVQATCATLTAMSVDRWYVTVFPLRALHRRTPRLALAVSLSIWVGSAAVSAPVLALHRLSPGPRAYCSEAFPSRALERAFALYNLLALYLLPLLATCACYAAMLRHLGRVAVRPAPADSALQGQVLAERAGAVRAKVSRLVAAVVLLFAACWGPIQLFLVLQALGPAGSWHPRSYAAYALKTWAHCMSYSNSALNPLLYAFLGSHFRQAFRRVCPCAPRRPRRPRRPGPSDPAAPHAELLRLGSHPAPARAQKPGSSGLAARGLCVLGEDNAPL
Method in brief: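 After overnight (18 h) culture at 37 C/5% CO2, human KISS1R-HEK293 cells received calcium dye for 1 h, then test compound; emission at 540 nm (excitation 480 nm) was tracked for 3 min.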

[4] = G protein-coupled receptor (GPCR) small molecule agonists, calcium flux assay: HEK293 wild type cell line counter screen (AID 1920065)
Method in brief: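 Following 18 h incubation at 37 C/5% CO2, plates got calcium dye for 1 h; compounds, ATP or DMSO were then pinned in and fluorescence followed kinetically (480/540 nm).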

[5] = p53 small molecule agonists, cell-based qHTS assay with human liver microsomes (AID 1963577)
Method in brief: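 Cells carrying a p53-responsive bla reporter were rested 5 h (37 C, 5% CO2) before compound transfer. Human liver microsomes plus NADPH, 0.5 mg/mL final apiece, supplied metabolism during the 16 h 37 C exposure.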

[6] = p53 small molecule agonists, cell-based qHTS assay with rat liver microsomes (AID 1963578)
Method in brief: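 Fluorescence from a beta-lactamase reporter under a p53 response element was measured after cells had been incubated 16 h at 37 C with test compound and rat liver microsomes plus NADPH (0.5 mg/mL final each).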

[7] = p53 small molecule agonists, cell-based qHTS assay with human liver microsomes: qHTS cell viability counter screen (AID 1963579); note: nearly all actives have a fitted effect of over 45% in size
Method in brief: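 Seed p53RE-bla cells at 4,000 per well; incubate 5 h at 37 C; add compound, human liver microsomes and NADPH; incubate 16 h at 37 C; add CellTiter-Glo; after 30 min at room temperature, read luminescence.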

[8] = p53 small molecule agonists, cell-based qHTS assay: qHTS cell viability counter screen (AID 1963581); note: nearly all actives have a fitted effect of over 45% in size
Method in brief: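 qHTS counter screen: 16 h compound exposure at 37 C of p53RE-bla HCT-116 cells (4,000 per well, seeded 5 h prior), cell viability by ATP luminescence.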

[9] = biological target: 5-hydroxytryptamine receptor 2A (Homo sapiens) (UniProt P28223); assay: 5-hydroxytryptamine receptor 2A (HTR2A) small molecule antagonists, cell-based qHTS assay (AID 1963586); note: nearly all actives have a fitted effect of over 45% in size; note: potency is the fitted concentration of half-maximal effect
Sequence of 5-hydroxytryptamine receptor 2A (Homo sapiens) (P28223 whole entry, looked up): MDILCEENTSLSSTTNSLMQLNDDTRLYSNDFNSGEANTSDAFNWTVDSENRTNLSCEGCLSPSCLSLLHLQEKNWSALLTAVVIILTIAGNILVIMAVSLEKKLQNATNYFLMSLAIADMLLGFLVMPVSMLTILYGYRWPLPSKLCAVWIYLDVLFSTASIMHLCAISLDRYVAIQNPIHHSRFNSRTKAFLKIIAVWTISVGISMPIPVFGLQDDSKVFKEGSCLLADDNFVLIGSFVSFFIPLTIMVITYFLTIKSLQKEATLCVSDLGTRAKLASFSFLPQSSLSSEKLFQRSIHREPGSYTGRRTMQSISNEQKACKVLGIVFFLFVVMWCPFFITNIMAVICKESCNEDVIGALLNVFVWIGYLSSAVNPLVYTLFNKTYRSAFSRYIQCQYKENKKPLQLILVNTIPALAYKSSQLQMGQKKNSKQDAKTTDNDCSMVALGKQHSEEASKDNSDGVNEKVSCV
Method in brief: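 CHO cells stably expressing human HTR2A were plated for 18 h at 37 C, then loaded with calcium dye for 1 h. Compounds were preincubated 5 min at room temperature before DOI (4 nM solution) was added. Kinetic fluorescence was read for 3 min.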

[10] = biological target: 5-hydroxytryptamine receptor 2A (Homo sapiens) (UniProt P28223); assay: 5-hydroxytryptamine receptor 2A (HTR2A) small molecule agonists, cell-based qHTS assay (AID 1963587); note: nearly all actives have a fitted effect of over 30% in size
Method in brief: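 Kinetic calcium-flux fluorescence (2 min, 1 sec intervals) after compound addition in agonist mode. HTR2A-CHO cells were cultured 18 h, then dye-loaded 1 h at 37 C.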

[11] = biological target: Muscarinic acetylcholine receptor M1 (Homo sapiens) (UniProt P11229); assay: Cholinergic receptor muscarinic 1 (CHRM1) small molecule antagonists, cell-based qHTS assay (AID 1963588); note: nearly all actives have a fitted effect of over 40% in size; note: potency is the fitted concentration of half-maximal effect
Sequence of Muscarinic acetylcholine receptor M1 (Homo sapiens) (P11229 whole entry, looked up): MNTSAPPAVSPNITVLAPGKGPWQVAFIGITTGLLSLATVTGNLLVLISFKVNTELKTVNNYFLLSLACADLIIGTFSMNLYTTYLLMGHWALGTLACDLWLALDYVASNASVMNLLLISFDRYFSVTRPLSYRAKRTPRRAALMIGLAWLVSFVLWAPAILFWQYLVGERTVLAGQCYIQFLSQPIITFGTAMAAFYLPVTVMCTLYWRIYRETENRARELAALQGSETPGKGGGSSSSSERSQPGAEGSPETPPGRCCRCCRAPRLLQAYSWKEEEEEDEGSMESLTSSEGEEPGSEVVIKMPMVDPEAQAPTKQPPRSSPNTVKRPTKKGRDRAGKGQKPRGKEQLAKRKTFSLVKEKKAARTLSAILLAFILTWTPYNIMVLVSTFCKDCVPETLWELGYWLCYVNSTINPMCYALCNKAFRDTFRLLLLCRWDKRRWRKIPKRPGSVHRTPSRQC
Method in brief: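 Compounds were tested at 15 concentrations in three independent runs. Dye-loaded CHRM1-CHO cells were exposed 5 min at room temperature before stimulation by acetylcholine added at 50nM. Intracellular calcium was read kinetically on FDSS for 3 min.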

[12] = biological target: Muscarinic acetylcholine receptor M1 (Homo sapiens) (UniProt P11229); assay: Cholinergic receptor muscarinic 1 (CHRM1) small molecule agonists, cell-based qHTS assay (AID 1963589); note: nearly all actives have a fitted effect of over 35% in size
Method in brief: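 Kinetic fluorescence (1 s intervals) of calcium-sensitive dye in human M1 CHO cells after compound addition; cells pre-incubated 18 h at 37 C/5% CO2 and dye-loaded 1 h.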

[13] = cAMP Responsive Elements (CRE) small molecule agonists, cell-based qHTS assay (AID 1963590)
Method in brief: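 Test agents in DMSO were incubated 3 h at 37 C/5% CO2 with CRE-bla HEK 293T cells seeded 18 h earlier; LiveBLAzer B/G FRET substrate was added and read after 2 h at room temperature.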

[14] = cAMP Responsive Elements (CRE) small molecule antagonists, cell-based qHTS assay (AID 1963591; active = well fitted inhibition curve with a large enough effect in the signal ratio in the repeat runs, not every such curve was filed as active; the % refers to the signal ratio)
Method in brief: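 Reporter line CRE-bla HEK 293T in dialyzed-FBS DMEM; cells preincubated 18 h, treated 3 h with compound plus NKH477 (0.25 uM final); LiveBLAzer FRET, 2 h RT.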

[15] = p53 small molecule agonists, cell-based qHTS assay with rat liver microsomes: qHTS cell viability counter screen (AID 1963580); note: nearly all actives have a fitted effect of over 45% in size
Method in brief: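 Cytotoxicity counter screen: intracellular ATP read by CellTiter-Glo luminescence in the p53 reporter wells. HCT-116 p53RE-bla cells were treated for 16 h at 37 C alongside rat liver microsomes and NADPH, each 0.5 mg/mL final.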

[16] = p53 small molecule agonists, cell-based qHTS assay (AID 1963582; active = well fitted activation curve with a large enough effect in the signal ratio in the repeat runs, not every such curve was filed as active; the % refers to the signal ratio)
Method in brief: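 Measured: fluorescence from cleaved LiveBLAzer substrate. System: p53RE-bla cells, 16 h compound treatment at 37 C, 2 h substrate step at room temperature.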

[17] = biological target: Beta-2 adrenergic receptor (Homo sapiens) (UniProt P07550); assay: Adrenergic beta2 receptor (ADRB2) small molecule antagonists, cell-based qHTS assay (AID 1963592); note: series mostly up to about 92 µM; nearly all actives have a fitted effect of over 50% in size
Sequence of Beta-2 adrenergic receptor (Homo sapiens) (P07550 whole entry, looked up): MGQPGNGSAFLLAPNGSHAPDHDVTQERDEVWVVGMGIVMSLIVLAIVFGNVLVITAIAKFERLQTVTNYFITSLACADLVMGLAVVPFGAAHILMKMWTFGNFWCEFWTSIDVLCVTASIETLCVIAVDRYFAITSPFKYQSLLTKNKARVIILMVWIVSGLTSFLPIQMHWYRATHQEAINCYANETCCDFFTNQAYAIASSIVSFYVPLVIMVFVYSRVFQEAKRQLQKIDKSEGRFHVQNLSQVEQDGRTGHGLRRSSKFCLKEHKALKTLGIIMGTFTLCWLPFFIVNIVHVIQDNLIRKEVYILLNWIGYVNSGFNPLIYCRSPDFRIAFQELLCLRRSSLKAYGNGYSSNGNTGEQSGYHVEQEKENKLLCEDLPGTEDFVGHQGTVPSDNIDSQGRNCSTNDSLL
Method in brief: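 Assay format: CHO-ADRB2 cells, 18-20hr seeding at 37C/5% CO2, then compound plus 1nM isoproterenol agonist mix for 0.5hr RT. Homogeneous time-resolved fluorescence cAMP detection after 1hr, expressed as 665/615 nm ratio.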

[18] = biological target: D(2) dopamine receptor (Homo sapiens) (UniProt P14416); assay: Dopamine D2 receptor (DRD2) small molecule agonists, cell-based qHTS assay (AID 1963594); note: nearly all actives have a fitted effect of over 35% in size
Sequence of D(2) dopamine receptor (Homo sapiens) (P14416 whole entry, looked up): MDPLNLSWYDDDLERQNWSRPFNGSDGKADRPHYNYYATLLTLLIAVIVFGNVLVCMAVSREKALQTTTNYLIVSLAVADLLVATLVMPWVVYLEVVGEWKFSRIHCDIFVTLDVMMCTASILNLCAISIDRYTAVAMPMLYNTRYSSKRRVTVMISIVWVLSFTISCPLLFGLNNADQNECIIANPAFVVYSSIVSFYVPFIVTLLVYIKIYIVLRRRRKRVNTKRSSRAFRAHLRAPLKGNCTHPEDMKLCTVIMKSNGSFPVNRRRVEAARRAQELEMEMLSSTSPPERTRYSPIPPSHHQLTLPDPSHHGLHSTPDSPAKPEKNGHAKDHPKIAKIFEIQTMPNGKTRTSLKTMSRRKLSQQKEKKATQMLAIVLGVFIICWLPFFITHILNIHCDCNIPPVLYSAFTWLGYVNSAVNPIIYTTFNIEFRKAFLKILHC
Method in brief: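 cAMP accumulation in DRD2-HEK293 cells measured by HTRF after 1 h detection; compounds added 10 min before NKH477 (200nM […]) forskolin-analogue stimulation, 30 min at room temperature, with Ro20-1724 present at 0.1 mM final.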

[19] = biological target: D(2) dopamine receptor (Homo sapiens) (UniProt P14416); assay: Dopamine D2 receptor (DRD2) small molecule antagonists, cell-based qHTS assay (AID 1963595; active = well fitted inhibition curve with a large enough effect in the signal ratio in the repeat runs, with a control signal flat; the % refers to the signal ratio)
Method in brief: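 DRD2-HEK293; 0.1 mM Ro20-1724; cpd 10 min RT; NKH477 200 nM + quinpirole 12 nM, 30 min RT; HTRF cAMP (cAMP-d2/anti-cAMP cryptate), 665/620 nm ratio after 1 h.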

[20] = biological target: Beta-2 adrenergic receptor (Homo sapiens) (UniProt P07550); assay: Adrenergic beta2 receptor (ADRB2) small molecule agonists, cell-based qHTS assay (AID 1963593);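 note: CHO cells stably overexpressing human ADRB2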
Method in brief: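 CHO cells stably over-expressing ADRB2 were plated overnight at 37C, then dosed with compounds plus a stimulation mix containing 100uM IBMX and 25uM Ro-20-1724 for 0.5hr at room temperature. cAMP was measured by HTRF competition, 1hr.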
% is set by controls: 0 for no effect and ±100 for the full control effect.

Cc1c(C(=O)O)c(O)cc2c1C(=O)c1c(O)c([C@@H]3O[C@H](CO)[C@@H](O)[C@H](O)[C@H]3O)c(O)c(O)c1C2=O
inactive: Potency [1] | Potency [2] | Potency [3] | Potency [4] | Potency [5] | Potency [6] | Potency [7] | Potency [8] | Potency [9] | Potency [10] | Potency [11] | Potency [12] | Potency [13] | Potency [14]

CC[N+](CC)(CC)CCOc1ccc(/C=C/c2ccccc2)cc1
active: Potency [9] 18.3 µM | Potency [11] 1.16 µM
inactive: Potency [1] | Potency [2] | Potency [3] | Potency [4] | Potency [5] | Potency [6] | Potency [7] | Potency [15] | Potency [16] | Potency [10] | Potency [12] | Potency [13] | Potency [14] | Potency [17]

Cc1ccc(O)c(N)c1
active: Potency [1] 24.4 µM
inactive: Potency [2] | Potency [3] | Potency [4] | Potency [5] | Potency [6] | Potency [15] | Potency [8] | Potency [16] | Potency [9] | Potency [10] | Potency [11] | Potency [12] | Potency [13] | Potency [14] | Potency [17] | Potency [18] | Potency [19]

C=Cc1ccc(O)c(OC)c1
inactive: Potency [2] | Potency [3] | Potency [4] | Potency [5] | Potency [6] | Potency [7] | Potency [8] | Potency [16] | Potency [9] | Potency [10] | Potency [11] | Potency [12] | Potency [13] | Potency [14] | Potency [17] | Potency [19]
active: Potency [1] 48.6 µM

N[C@@H](C(=O)N[C@@H]1C(=O)N2C(C(=O)O)=C(Cl)CS[C@H]12)c1ccccc1
inactive: activity, positive = activation [1] -7.33% [at 8.39 µM] | activity change [2] -0.646% [at 5.22 µM, active compounds read high] | activation [3] -2.2% [at 6.97 µM] | activation [4] -0.0598% [at 5.23 µM] | activation [5] 0.17% [at 5.99 µM] | activation [6] -0.141% [at 5.99 µM] | activity change, negative = cytotoxicity [7] 3.89% [at 5.99 µM] | activity change, negative = cytotoxicity [15] 0.042% [at 5.99 µM] | activation [16] 0.331% [at 5.99 µM] | activation [10] -1.95% [at 7.02 µM] | activity, negative = inhibition [11] 6.01% [at 5.58 µM] | activation [12] -0.906% [at 6.97 µM] | activation [13] -0.664% [at 8.39 µM] | activity change, negative = inhibition [14] -10.2% [at 8.39 µM] | activation [20] -30.9% [at 8.39 µM] | activity change, negative = inhibition [19] 6.7% [at 8.38 µM]

Cc1c(C(=O)NN2CCCCC2)nn(-c2ccc(Cl)cc2Cl)c1-c1ccc(Cl)cc1
inactive: Potency [1] | Potency [2] | Potency [3] | Potency [4] | Potency [5] | Potency [6] | Potency [7] | Potency [15] | Potency [8] | Potency [10] | Potency [11] | Potency [12] | Potency [13] | Potency [14] | Potency [17] | Potency [18] | Potency [19]

CN(C)c1ccc(SC#N)cc1
inactive: Potency [2] | Potency [3] | Potency [4] | Potency [5] | Potency [6] | Potency [7] | Potency [8] | Potency [16] | Potency [9] | Potency [10] | Potency [11] | Potency [12] | Potency [13] | Potency [17] | Potency [20] | Potency [18]
active: Potency [1] 24.3 µM
